Laboratory results reported in PubChem BioAssay.
For some assays here: Results with a measured potency or affinity are listed apart. Active and inactive are the calls of the source.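 The calls were made as follows, unless noted: active = calcium signal cut by more than 3 SD below the full-agonist control yet still positive, in both repeats and the earlier primary screen; inactive = the rest.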

Legend:
[1] = test system: TRPC4 beta (transient receptor potential cation channel C4), mouse; experiment: activators of mouse TRPC4 channel, confirmation, cell-based, Fluo4 calcium, HEK293 TRPC4beta/mu-opioid, duplicates, 10 µM (AID 2426;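 active = fluorescence ratio normalized to control raised more than 50% in primary screen plus both repeat runs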;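 as to activation: percent rise of integrated ratio over buffer wells lacking compound which define 0%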); conditions: Fluo4 calcium fluorescence, at 10 µM; stronger effect = higher value
[2] = test system: transient receptor potential cation channel C4 beta (TRPC4), mouse; experiment: activators of mouse TRPC4 channel, confirmation, cell-based, second round, Fluo4, HEK293 TRPC4beta/mu-opioid, 1 µM (AID 2461;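 active = primary screen active and over 50% activation in each of two duplicate runs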;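 as to activation: 0% = wells without test compound as baseline of integrated fluorescence ratio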); conditions: Fluo4 calcium fluorescence, at 1 µM; stronger effect = higher value
[3] = test system: TRPC4 (transient receptor potential cation channel C4 beta), mouse; experiment: positive allosteric modulators of mouse TRPC4, confirmation, cell-based, second round, Fluo-4, HEK293 TRPC4beta/mu-opioid, 1 µM (AID 2554;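 active = primary screen hit whose fluorescence ratio, in both repeats, exceeds the weak agonist control mean by 3 SD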); conditions: DAMGO EC20, Fluo-4 calcium flux, at 1 µM; stronger effect = higher value
[4] = test system: TRPC4 beta (transient receptor potential cation channel C4), mouse; experiment: positive allosteric modulators of mouse TRPC4, confirmation, cell-based, Fluo-4, HEK293 TRPC4beta/mu-opioid (AID 2555;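 active = primary screen hit whose calcium fluorescence ratio, in both repeats, exceeds the weak agonist control mean by 3 SD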); conditions: DAMGO EC20, Fluo-4 calcium flux, at 10 µM; stronger effect = higher value
[5] = molecular target: Short transient receptor potential channel 4 (Mus musculus) (UniProt Q9QUQ5); experiment: inhibitors of mouse TRPC4 channel, confirmation, cell-based, Fluo4, HEK293 TRPC4beta/mu-opioid (AID 2636); conditions: DAMGO, Fluo4 calcium flux, at 10 µM; stronger effect = higher value
[6] = molecular target: Short transient receptor potential channel 4 (Mus musculus) (UniProt Q9QUQ5); experiment: inhibitors of mouse TRPC4 channel, confirmation, cell-based, second round, Fluo4, HEK293 TRPC4beta/mu-opioid, 1 µM (AID 2637;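 active = calcium signal ratio cut to more than 3 SD under the fully stimulated control mean yet still positive, in both repeats and the primary screen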); conditions: Fluo4 calcium flux, DAMGO, at 1 µM; stronger effect = higher value
[7] = molecular target: Short transient receptor potential channel 4 (Mus musculus) (UniProt Q9QUQ5); experiment: mouse TRPC4 channel activators, dose response, cell-based, HEK293 TRPC4/mu-opioid, Fluo-4 calcium (AID 434937;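 active = primary screen activator hit with a dose response curve and TRPC4 channel activation at any tested dose; inactive = no activation, no dose response, or not a primary hit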)
[8] = molecular target: Short transient receptor potential channel 4 (Mus musculus) (UniProt Q9QUQ5); experiment: mouse TRPC4 channel inhibitors, dose response, cell-based, HEK293 TRPC4/mu-opioid, Fluo-4 calcium (AID 434942;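 active = primary screen inhibitor hit that blocks the TRPC4 channel at some tested dose, yielding a dose curve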)
[9] = molecular target: Short transient receptor potential channel 6 (Mus musculus) (UniProt Q61143); experiment: inhibition of mouse TRPC6 channel, confirmation, selectivity assay for TRPC4 inhibitor project, cell-based, HEK293, membrane potential dye, duplicate (AID 434948;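 active = active in primary screen and both duplicates, each dropping signal beyond three positive-control SD with fluorescence still positive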); conditions: HEK293 TRPC6, membrane potential dye fluorescence, at 10 µM, stimulated with maximal-effect acetylcholine; stronger effect = higher value
[10] = molecular target: Short transient receptor potential channel 6 (Mus musculus) (UniProt Q61143); experiment: activation of mouse TRPC6 channel, confirmation, selectivity assay for TRPC4 activator project, cell-based, HEK293, membrane potential dye, duplicate (AID 434950;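 active = membrane potential signal rise above negative control mean plus 3 SD in both duplicates, also active in the earlier TRPC4 screen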;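 as to activation: 0% = buffer only wells and 100% = acetylcholine maximal-effect wells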); conditions: HEK293 TRPC6, membrane potential fluorescence, at 10 µM; stronger effect = higher value
[11] = molecular target: Short transient receptor potential channel 6 (Mus musculus) (UniProt Q61143); experiment: TRPC6 potentiation by TRPC4 potentiator hits, confirmation, selectivity assay for TRPC4 potentiator project, HEK293 cells, membrane potential dye, duplicate (AID 434952;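 active = compound raising the membrane signal above positive-control mean plus 3 SD in both repeats, and a primary screen hit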); conditions: HEK293 TRPC6, membrane potential dye fluorescence, at 10 µM, maximal acetylcholine added after compound; stronger effect = higher value
[12] = molecular target: Short transient receptor potential channel 4 (Mus musculus) (UniProt Q9QUQ5); experiment: calcium flux activators in TRPC4/5HT1a cells, counter-screen for TRPC4 activator project, cell-based, second counter screen, HEK293 TRPC4/5HT1a, Fluo-4 (AID 434977;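 active = calcium signal rise above buffer-control mean plus 5 SD in both duplicates, and also a hit in the primary screen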;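 as to activation: plate controls were assay buffer for no effect and maximal serotonin response for full effect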); conditions: Fluo-4 calcium flux, at 10 µM; stronger effect = higher value
[13] = calcium flux inhibitors in TRPC4/5HT1a cells, confirmation, counter-screen for TRPC4 inhibitor project, cell-based, second counter screen, HEK293 TRPC4/5HT1a, Fluo-4 (AID 434978;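 active = primary screen active whose calcium signal fell more than 3 SD beyond the full-serotonin control mean in both duplicate plates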;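 also: serotonin given first at submaximal then at maximal dose after compound preincubation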); conditions: Fluo-4 calcium flux, at 10 µM, serotonin added to trigger calcium flux; stronger effect = higher value
[14] = test system: TRPC4 (mouse), co-expressed with 5HT1a in HEK293; experiment: calcium flux potentiators in TRPC4/5HT1a cells, confirmation, counter-screen for TRPC4 potentiator project, cell-based, second counter screen, HEK293 TRPC4/5HT1a, Fluo-4 (AID 434979;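 active = signal rise over 3 SD above mean of control wells given weak agonist, in both repeats and first screen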); conditions: Fluo-4 calcium flux, at 10 µM, serotonin added at its EC20 dose; stronger effect = higher value
[15] = calcium flux activation in mu-opioid HEK293 cells, confirmation, counter-screen for TRPC4 activator project, cell-based, HEK293 mu-opioid receptor line (AID 449723;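 active = hit in primary screen, with calcium signal over 5 SD above buffer well mean in both duplicates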;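 also: counter screen cells carry the mu-opioid receptor alone and lack TRPC4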); conditions: Fluo-4 calcium fluorescence, at 10 µM; stronger effect = higher value
[16] = calcium flux enhancement in mu-opioid HEK293 cells, confirmation, counter-screen for TRPC4 allosteric potentiator project, cell-based, HEK293 mu-opioid receptor line (AID 449724;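 active = calcium signal rise more than 3 SD above the low-dose agonist control mean, in both duplicate plates and the primary screen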); conditions: Fluo-4 calcium flux, at 10 µM, compound added before EC20 DAMGO stimulus; stronger effect = higher value
[17] = molecular target: Short transient receptor potential channel 4 (Mus musculus) (UniProt Q9QUQ5); experiment: TRPC4 positive allosteric modulators, dose response, cell-based, HEK293 TRPC4/mu-opioid, Fluo-4 calcium, EC20 DAMGO (AID 434941;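 active = earlier screen potentiator hit that boosts the TRPC4 ion channel at some dose, with a dose response; inactive = no potentiation, no dose response, or not a prior hit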;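 also: calcium entry triggered by an EC20 dose of DAMGO at the co-expressed mu-opioid receptor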)

Chain of Short transient receptor potential channel 6 (Mus musculus) (Q61143 whole entry, looked up): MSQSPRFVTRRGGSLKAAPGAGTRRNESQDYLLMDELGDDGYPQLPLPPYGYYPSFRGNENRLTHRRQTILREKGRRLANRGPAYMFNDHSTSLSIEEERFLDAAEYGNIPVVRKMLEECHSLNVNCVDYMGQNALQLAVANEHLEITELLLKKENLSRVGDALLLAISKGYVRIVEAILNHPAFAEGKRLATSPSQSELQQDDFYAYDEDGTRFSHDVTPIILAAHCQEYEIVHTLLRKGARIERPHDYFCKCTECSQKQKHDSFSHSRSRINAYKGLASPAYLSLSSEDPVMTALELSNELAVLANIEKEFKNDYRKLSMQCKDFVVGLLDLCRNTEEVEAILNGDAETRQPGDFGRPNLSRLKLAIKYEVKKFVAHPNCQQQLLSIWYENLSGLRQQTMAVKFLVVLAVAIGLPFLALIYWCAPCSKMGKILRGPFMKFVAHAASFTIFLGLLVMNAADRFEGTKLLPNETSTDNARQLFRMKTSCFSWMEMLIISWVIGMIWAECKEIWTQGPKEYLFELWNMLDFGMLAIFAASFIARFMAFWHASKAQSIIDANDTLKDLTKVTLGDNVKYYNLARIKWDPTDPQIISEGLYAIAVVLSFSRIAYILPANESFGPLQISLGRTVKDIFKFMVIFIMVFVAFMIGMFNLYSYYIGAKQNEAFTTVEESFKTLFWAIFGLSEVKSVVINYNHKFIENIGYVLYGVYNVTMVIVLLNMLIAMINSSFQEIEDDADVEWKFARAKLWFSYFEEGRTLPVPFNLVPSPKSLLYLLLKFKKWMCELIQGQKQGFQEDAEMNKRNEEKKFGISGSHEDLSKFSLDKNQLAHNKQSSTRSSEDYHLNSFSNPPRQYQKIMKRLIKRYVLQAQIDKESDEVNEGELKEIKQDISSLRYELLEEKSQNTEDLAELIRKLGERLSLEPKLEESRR
Chain of Short transient receptor potential channel 4 (Mus musculus) (Q9QUQ5 whole entry, looked up): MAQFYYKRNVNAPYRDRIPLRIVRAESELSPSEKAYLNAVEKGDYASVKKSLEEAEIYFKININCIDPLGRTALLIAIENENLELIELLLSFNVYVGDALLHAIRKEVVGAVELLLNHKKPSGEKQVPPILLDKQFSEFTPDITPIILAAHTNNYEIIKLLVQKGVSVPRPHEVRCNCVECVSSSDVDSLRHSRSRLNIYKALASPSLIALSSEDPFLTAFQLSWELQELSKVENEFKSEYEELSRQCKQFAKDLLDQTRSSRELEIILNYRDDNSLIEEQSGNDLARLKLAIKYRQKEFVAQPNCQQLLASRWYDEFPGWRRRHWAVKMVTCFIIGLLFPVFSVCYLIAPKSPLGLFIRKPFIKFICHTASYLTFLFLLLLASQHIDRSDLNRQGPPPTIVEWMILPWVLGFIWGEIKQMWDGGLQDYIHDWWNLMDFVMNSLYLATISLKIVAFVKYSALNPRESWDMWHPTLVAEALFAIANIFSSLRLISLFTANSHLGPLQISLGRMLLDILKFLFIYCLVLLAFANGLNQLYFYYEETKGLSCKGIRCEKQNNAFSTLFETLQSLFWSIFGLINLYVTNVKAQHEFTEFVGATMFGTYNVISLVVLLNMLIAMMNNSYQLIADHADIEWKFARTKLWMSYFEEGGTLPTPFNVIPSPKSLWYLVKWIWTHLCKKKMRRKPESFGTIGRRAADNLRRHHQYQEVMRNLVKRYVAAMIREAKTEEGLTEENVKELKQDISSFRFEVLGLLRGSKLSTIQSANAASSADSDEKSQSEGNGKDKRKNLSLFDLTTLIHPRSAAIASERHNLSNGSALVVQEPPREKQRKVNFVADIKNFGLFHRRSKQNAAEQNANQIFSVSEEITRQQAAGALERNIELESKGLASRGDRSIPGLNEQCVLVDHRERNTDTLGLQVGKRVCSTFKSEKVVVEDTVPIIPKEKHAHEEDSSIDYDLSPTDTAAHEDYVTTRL

Cc1ccc(Cl)cc1N1CCN(C(=O)c2cccc3c(=O)c(C)c(-c4ccccc4)oc23)CC1
inactive: outcome [1] | outcome [2] | outcome [3] | outcome [4] | outcome [5] | outcome [6] | outcome [7] | outcome [8] | outcome [9] | outcome [10] | outcome [11] | outcome [12] | outcome [13] | outcome [15] | outcome [16]
active: potentiation [14] 21.8%

COC(=O)[C@@]12CCCCN1[C@H](c1ccc(-c3cccc(Cl)c3)c(OC)c1)[C@H]1C(=O)N(C)C(=O)[C@H]12
active: potentiation [4] 27% | potentiation [14] 52.4%
inactive: outcome [1] | outcome [2] | outcome [3] | outcome [5] | outcome [6] | outcome [7] | outcome [8] | outcome [9] | outcome [10] | outcome [11] | outcome [12] | outcome [13] | outcome [15] | outcome [16]

CC1CCN(c2nc(Cl)nc(Nc3ccc([N+](=O)[O-])cc3)n2)CC1
active: potentiation [4] 15% | potentiation [14] 66%
inactive: outcome [1] | outcome [2] | outcome [3] | outcome [5] | outcome [6] | outcome [7] | outcome [8] | outcome [9] | outcome [10] | outcome [11] | outcome [12] | outcome [13] | outcome [15] | outcome [16]

Cc1ccc(S(=O)(=O)N2CCC(N3CCN(C)CC3)CC2)cc1Cl
inactive: outcome [1] | outcome [2] | outcome [5] | outcome [6] | outcome [7] | outcome [8] | outcome [9] | outcome [10] | outcome [11] | outcome [12] | outcome [13] | outcome [15] | outcome [16]
active: potentiation [3] 12% | potentiation [4] 20% | potentiation [14] 34.5%

COc1ccc(C(CNC(=O)c2cccc(NS(=O)(=O)c3ccc(Br)cc3)c2)N(C)C)cc1 (stereo not drawn)
active: activation [1] 253% | activation [2] 83% | activation [10] 35% | activation [12] 29.9%
inactive: outcome [3] | outcome [4] | outcome [5] | outcome [6] | outcome [17] | outcome [8] | outcome [9] | outcome [11] | outcome [13] | outcome [14] | outcome [15] | outcome [16]

CCCCCCn1c(N2CCN(c3ccccc3)CC2)nc2c1c(=O)n(C)c(=O)n2C
inactive: outcome [1] | outcome [2] | outcome [5] | outcome [6] | outcome [7] | outcome [8] | outcome [9] | outcome [10] | outcome [11] | outcome [12] | outcome [13] | outcome [15] | outcome [16]
active: potentiation [3] 9% | potentiation [4] 117% | potentiation [14] 81%

Cc1cc(OCC(=O)N(C(C)C)C(C)C)cc(C)c1Br
active: potentiation [4] 22% | potentiation [14] 31.9%
inactive: outcome [1] | outcome [2] | outcome [3] | outcome [5] | outcome [6] | outcome [7] | outcome [8] | outcome [9] | outcome [10] | outcome [11] | outcome [12] | outcome [13] | outcome [15] | outcome [16]

COc1ccc(Cl)cc1C(=O)NCCN(C)C
active: potentiation [14] 13.6%
inactive: outcome [1] | outcome [2] | outcome [3] | outcome [4] | outcome [5] | outcome [6] | outcome [7] | outcome [8] | outcome [9] | outcome [10] | outcome [11] | outcome [12] | outcome [13] | outcome [15] | outcome [16]
